From PubChem BioAssay come the findings set out here.

Values without a mark were called inactive. Activity calls are given as the source filed them. Cut-off read from the data, not from the text of the source, unless noted: active = inhibition above about 33%; inactive = the rest.

For the first assay, the target named is Steroidogenic factor 1 (Homo sapiens) (UniProt Q13285). The assay is described as follows: inverse agonism at SF1 nuclear receptor – cell-based, luminescence, high throughput, counter-screen for LRH-1 inverse agonist project (AID 651614; in the data active = inhibition above about 44%;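 note: cells cotransfected with StAR promoter reporter and SF1 expression vector; 0% = vehicle on cells with receptor and 100% = vehicle on cells lacking receptor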). The following applies: cell-based SF1 luciferase reporter, at 3.6 µM, active compounds read high. Background: The purpose of a counterscreen is to sort out artefacts and off-target activity.
Sequence of Steroidogenic factor 1 (Homo sapiens) (Q13285 whole entry, looked up): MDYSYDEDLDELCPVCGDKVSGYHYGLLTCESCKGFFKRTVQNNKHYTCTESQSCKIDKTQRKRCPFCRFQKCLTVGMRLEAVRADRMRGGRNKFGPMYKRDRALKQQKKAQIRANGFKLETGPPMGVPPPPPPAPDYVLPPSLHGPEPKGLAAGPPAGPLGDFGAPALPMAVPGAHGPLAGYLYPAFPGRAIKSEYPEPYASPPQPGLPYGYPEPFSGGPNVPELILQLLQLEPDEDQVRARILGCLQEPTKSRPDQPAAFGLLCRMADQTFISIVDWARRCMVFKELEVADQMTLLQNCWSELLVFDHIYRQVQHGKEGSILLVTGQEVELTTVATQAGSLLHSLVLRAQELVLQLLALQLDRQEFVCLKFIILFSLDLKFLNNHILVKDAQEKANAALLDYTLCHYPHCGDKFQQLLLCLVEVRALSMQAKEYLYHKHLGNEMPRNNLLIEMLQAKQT
On to `O=C(CCl)Nc1cc2[nH]c(=O)[nH]c2cc1Br`, for which the inhibition is 79.1% (active).
As for `Cc1cccc(/C=C(\c2nc3ccccc3[nH]2)S(=O)(=O)c2ccccc2)c1`, the inhibition was 48.8% (active).
Turning to `CN(C)CCC(=O)N1C/C(=C/c2ccccc2)C(=O)/C(=C\c2ccccc2)C1`, the inhibition is 86.6% (active).
The same measure, in the same setting: with `C=CC(=O)N1C/C(=C/c2ccc(Cl)cc2)C(=O)/C(=C\c2ccc(Cl)cc2)C1` the figure was 87.8% (active).
As to `CCN(Cc1ccc(OC)c(F)c1)C(=O)CCl`, the inhibition was 73.3% (active).
With `CC(C)(C)c1ccc(Oc2ccc(NC(=O)C3CC=CCC3C(=O)O)cc2)cc1` (stereo not given), the inhibition was 0.96%.
On to `COc1ccc(CCNc2ncnc3sc(C)cc23)cc1OC`, for which the inhibition was 57.7% (active).
With `CCCCCc1c(CC)ncn1CCc1ccccc1OC`, the inhibition was 25.2%.
On to `Cc1ccc(NC(=O)C2=C(c3ccccc3)S(=O)(=O)CCS2(=O)=O)cc1`, for which the inhibition is 30.3%.
On to `O=C(CCl)N1CCN(S(=O)(=O)Cc2ccccc2)CC1`, for which the inhibition is 47.5% (active).
For the compound `COc1ccc(OC)c(N(CCN2C(=O)c3ccccc3C2=O)C(=O)CCl)c1`, the inhibition was 54% (active).
As to `CC(=O)c1c(C)[nH]c(C(=O)COc2cc(C)ccc2C(C)C)c1C`, the inhibition is 71% (active).
As for `COc1ccc(/C=C/c2nc3ccccc3c(=O)o2)cc1`, the inhibition is 37.2%.
For the compound `O=C(NCCOc1cccnc1)c1ccc(OC2CCN(Cc3ccccn3)CC2)cc1`, the inhibition was 97.6% (active).
For `CC1C/C(=C/c2ccncc2)C(=O)/C(=C/c2ccncc2)C1` (stereo not given), the inhibition is 84.2% (active).
With `Cc1ccc(C(=O)Sc2cccccc2=O)cc1`, the inhibition was 98.6% (active).
`Cc1ccc(-c2nc(NC(=O)c3nn(C)cc3[N+](=O)[O-])sc2C)cc1`: the inhibition was 32.2%.
As to `O=C(CCCc1ccccc1)c1ccc2c(c1)OCCO2`, the inhibition was 55.9% (active).
The same measure, in the same setting: with `O=C(CSc1ncccc1C(=O)O)Nc1ccc2c(c1)OCCO2` the figure was 16.6%; with `Cc1nnsc1C(=O)NC1CCCc2c1cnn2-c1ccc(C(C)(C)C)cc1` (stereo not given), 63.2% (active).
The same measure, in the same setting: to `Cc1scc(C(=O)N/N=C/c2ccc([N+](=O)[O-])o2)c1C` belongs 73.5% (active); to `CCOc1ccc(-c2cc(CCCC(=O)Nc3cccc(OC)c3)no2)cc1`, 48.5% (active); to `O=C1/C(=C\c2ccccc2)CN(C(=O)CCN2CCCCC2)C/C1=C/c1ccccc1`, 84.8% (active).
Take `CC(=O)NC(c1cccc([N+](=O)[O-])c1)c1ccc2cccnc2c1O` (stereo not given): the inhibition was 91.2% (active).
In the case of `COc1cccc(C2=CC(=O)CC(C)(C)C2)n1`, the inhibition was 58.1% (active).
Take `CCCCCCCCCC[n+]1cccc2c3ccccc3ccc21`: the inhibition is 96.1% (active).
As to `Cc1ccnc2c1ccc1cccnc12`, the inhibition is 67.4% (active).
For `CC(C)(C)C(=O)Nc1cc2nn(-c3ccccc3)nc2cc1Cl`, the inhibition is 43.6% (active).
As to `O=C(NCCc1c[nH]c2ccccc12)c1ccc([N+](=O)[O-])o1`, the inhibition was 59.7% (active).
Take `N#Cc1cccc(C=C(C(=O)c2ccccc2)c2ccccc2)c1`: the inhibition is 36.9%.
Still for that read-out and setting: with `CC1C/C(=C\c2cccnc2)C(=O)/C(=C/c2cccnc2)C1` (stereo not given) the figure was 95.6% (active).
For `O=C(CCl)N(c1ccccc1)c1c[nH]c2ccccc12`, the inhibition was 38.5%.
Still for that read-out and setting: with `Cc1cc(C)c(C#N)c(Sc2nc(C)c([N+](=O)[O-])c(C)c2C#N)n1` the figure was 9.59%; with `O=C1C=CC2(C=C1)O[C@H](Cc1ccccc1)[C@@H](Cc1ccccc1)O2`, 73.2% (active).
The same measure, in the same setting: to `C=CC(=O)N1C/C(=C/c2ccccc2)C(=O)/C(=C\c2ccccc2)C1` belongs 77.5% (active); to `COc1ccc(NS(=O)(=O)c2ccc3c(c2)OCCO3)cc1OC`, 67.5% (active); to `COc1ccc(NC(=O)/C(Cl)=C(/Cl)S(=O)Cc2ccccc2)cn1` (stereo not given), 78.2% (active).
For the compound `c1ccc2c(c1)CCN(c1ncnc3c1[nH]c1ccccc13)C2`, the inhibition is 69.5% (active).
On to `CC1CCC/C=C/C(=O)c2c(O)cc(O)cc2CC(=O)O1` (stereo not given), for which the inhibition is 12.9%.
On the same count and under the same terms, to `Cn1cnc([N+](=O)[O-])c1Oc1ccc2ccccc2c1` belongs 54.8% (active).

System in a further assay: not listed separately
The experiment in a line: compounds suppressing VP16-driven luciferase signal – cell-based, luminescence, high throughput, counter-screen for LRH-1 inverse agonist project (AID 651615). The following applies: Gal4-VP16 luciferase reporter cells, at 3.6 µM, active compounds read high.
On to `O=C(CCl)Nc1cc2[nH]c(=O)[nH]c2cc1Br`, for which the inhibition is 2.89%.
Still for that read-out and setting: to `Cc1cccc(/C=C(\c2nc3ccccc3[nH]2)S(=O)(=O)c2ccccc2)c1` belongs 54.1% (active); to `CN(C)CCC(=O)N1C/C(=C/c2ccccc2)C(=O)/C(=C\c2ccccc2)C1`, 77.2% (active).
For the compound `C=CC(=O)N1C/C(=C/c2ccc(Cl)cc2)C(=O)/C(=C\c2ccc(Cl)cc2)C1`, the inhibition is 65.8% (active).
On to `CCN(Cc1ccc(OC)c(F)c1)C(=O)CCl`, for which the inhibition is 21.3%.
Take `CC(C)(C)c1ccc(Oc2ccc(NC(=O)C3CC=CCC3C(=O)O)cc2)cc1` (stereo not given): the inhibition was 5.54%.
As for `COc1ccc(CCNc2ncnc3sc(C)cc23)cc1OC`, the inhibition is 57.9% (active).
Regarding `CCCCCc1c(CC)ncn1CCc1ccccc1OC`, the inhibition was 31.8% (active).
For the compound `Cc1ccc(NC(=O)C2=C(c3ccccc3)S(=O)(=O)CCS2(=O)=O)cc1`, the inhibition is 48.5% (active).
With `O=C(CCl)N1CCN(S(=O)(=O)Cc2ccccc2)CC1`, the inhibition was 15.9%.
Take `COc1ccc(OC)c(N(CCN2C(=O)c3ccccc3C2=O)C(=O)CCl)c1`: the inhibition is 16.1%.
For `CC(=O)c1c(C)[nH]c(C(=O)COc2cc(C)ccc2C(C)C)c1C`, the inhibition was 50.3% (active).
As to `COc1ccc(/C=C/c2nc3ccccc3c(=O)o2)cc1`, the inhibition was -63%.
As to `O=C(NCCOc1cccnc1)c1ccc(OC2CCN(Cc3ccccn3)CC2)cc1`, the inhibition is 87.7% (active).
In the case of `CC1C/C(=C/c2ccncc2)C(=O)/C(=C/c2ccncc2)C1` (stereo not given), the inhibition is 72.9% (active).
Take `Cc1ccc(C(=O)Sc2cccccc2=O)cc1`: the inhibition is 96.8% (active).
Turning to `Cc1ccc(-c2nc(NC(=O)c3nn(C)cc3[N+](=O)[O-])sc2C)cc1`, the inhibition was -0.37%.
With `O=C(CCCc1ccccc1)c1ccc2c(c1)OCCO2`, the inhibition is 26.2%.
As for `O=C(CSc1ncccc1C(=O)O)Nc1ccc2c(c1)OCCO2`, the inhibition is 0.17%.
On the same count and under the same terms, with `Cc1nnsc1C(=O)NC1CCCc2c1cnn2-c1ccc(C(C)(C)C)cc1` (stereo not given) the figure was 50.6% (active).
With `Cc1scc(C(=O)N/N=C/c2ccc([N+](=O)[O-])o2)c1C`, the inhibition was 25.1%.
For the compound `CCOc1ccc(-c2cc(CCCC(=O)Nc3cccc(OC)c3)no2)cc1`, the inhibition was 6.33%.
Regarding `O=C1/C(=C\c2ccccc2)CN(C(=O)CCN2CCCCC2)C/C1=C/c1ccccc1`, the inhibition was 73.7% (active).
On to `CC(=O)NC(c1cccc([N+](=O)[O-])c1)c1ccc2cccnc2c1O` (stereo not given), for which the inhibition is 83.9% (active).
For the compound `COc1cccc(C2=CC(=O)CC(C)(C)C2)n1`, the inhibition was 45.9% (active).
In the case of `CCCCCCCCCC[n+]1cccc2c3ccccc3ccc21`, the inhibition was 95.9% (active).
On the same count and under the same terms, with `Cc1ccnc2c1ccc1cccnc12` the figure was 65.5% (active); with `CC(C)(C)C(=O)Nc1cc2nn(-c3ccccc3)nc2cc1Cl`, 50.1% (active); with `O=C(NCCc1c[nH]c2ccccc12)c1ccc([N+](=O)[O-])o1`, 21.7%.
With `N#Cc1cccc(C=C(C(=O)c2ccccc2)c2ccccc2)c1`, the inhibition was 32.6% (active).
For the compound `CC1C/C(=C\c2cccnc2)C(=O)/C(=C/c2cccnc2)C1` (stereo not given), the inhibition was 91.5% (active).
Consider `O=C(CCl)N(c1ccccc1)c1c[nH]c2ccccc12`, for which the inhibition is 18.8%.
`Cc1cc(C)c(C#N)c(Sc2nc(C)c([N+](=O)[O-])c(C)c2C#N)n1`: the inhibition is 20.6%.
With `O=C1C=CC2(C=C1)O[C@H](Cc1ccccc1)[C@@H](Cc1ccccc1)O2`, the inhibition was 72.5% (active).
The same measure, in the same setting: to `C=CC(=O)N1C/C(=C/c2ccccc2)C(=O)/C(=C\c2ccccc2)C1` belongs 62.2% (active); to `COc1ccc(NS(=O)(=O)c2ccc3c(c2)OCCO3)cc1OC`, 35.5% (active).
The same measure, in the same setting: to `COc1ccc(NC(=O)/C(Cl)=C(/Cl)S(=O)Cc2ccccc2)cn1` (stereo not given) belongs 94.5% (active).
For `c1ccc2c(c1)CCN(c1ncnc3c1[nH]c1ccccc13)C2`, the inhibition was 58.2% (active).
For the compound `CC1CCC/C=C/C(=O)c2c(O)cc(O)cc2CC(=O)O1` (stereo not given), the inhibition was 29.1%.
Regarding `Cn1cnc([N+](=O)[O-])c1Oc1ccc2ccccc2c1`, the inhibition was 10.8%.

In general, inhibition refers to the drop in the measured response relative to a control, in per cent.
